The source made the active and inactive calls.
Tests used:
[1] = target: Albumin (Bos taurus) (UniProt P02769); test: bovine serum albumin binders on microarray, profiling panel, artefact control for SMM control protein annotation, biochemical, small-molecule microarray, Alexa647 label, 635/667 nm fluorescence (AID 1118); conditions: BSA-A647 binding, fluorescence 635 nm, higher = more signal;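 also: score merges 667 nm emission intensity and signal-to-noise per printed compound spot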
[2] = small-molecule microarray binders of probe aXIP, primary screen, biochemical, NeuroSMM set, 635/667 nm fluorescence (AID 1119); conditions: higher = more signal, called active from +8 up or from −8 down;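 also: probe is the protein aXip251-270 applied at 1 µg/mL to compound-printed slides; binding of probe to printed compounds measured as 667 nm fluorescence plus signal to noise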
[3] = small-molecule binders of probe aNOTCH3, primary screen, biochemical, small-molecule microarray, 635/667 nm fluorescence (AID 1120); conditions: higher = more signal;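 also: probe is a biotin-tagged antibody raised against NOTCH3 rather than NOTCH3 protein; score merges spot fluorescence near 667 nm with spot signal to noise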
[4] = small-molecule binders of probe aNOTCH2, primary screen, biochemical, small-molecule microarray, 635/667 nm fluorescence (AID 1121); conditions: higher = more signal;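 also: score merges feature fluorescence read at 667 nm with its signal to noise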
[5] = target: Carbonic anhydrase 2 (Homo sapiens) (UniProt P00918); test: CAII small-molecule binders, profiling panel, biochemical, small-molecule microarray, Alexa647-labelled CAII (AID 1122); conditions: CAII-A647 binding fluorescence, higher = more signal
[6] = COS7 lysate on small-molecule microarray, probe aHis, 635 nm (AID 1123); conditions: COS7 cell lysate, fluorescence, higher = more signal;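 also: z-score combines 667nm fluorescence intensity with signal-to-noise per printed compound spot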
[7] = compound binding in COS7 lysate, probe aLAP1, primary screen, cell lysate, small-molecule microarray (AID 1124); conditions: probe aLAP1, fluorescence, higher = more signal;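 also: lysate comes from COS7 cells expressing LAP1 and is applied at 0.3 µg/mL; score merges spot fluorescence near 667 nm with signal-to-noise over triplicate slides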
[8] = tested on: Sam68 (KHDRBS1); test: Sam68 small-molecule binders, primary screen, biochemical, small-molecule microarray, 635 nm fluorescence (AID 1125); conditions: small-molecule microarray binding, higher = more signal;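 also: score merges 667 nm channel intensity with signal to noise over triplicate slides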
[9] = tested on: Chordin-like protein 2 (CHRDL2); test: CHRDL2 small-molecule binders, primary screen, biochemical, small-molecule microarray, 635 nm fluorescence (AID 1126); conditions: small-molecule microarray binding, fluorescence 635 nm; higher = more signal;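 also: printed compound slides probed with Chrdl2 protein at 4 µg/mL for 1 h at 4 C; score merges 667 nm emission intensity with signal to noise over three replicate slides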
[10] = target: Concanavalin-A (Canavalia ensiformis) (UniProt P02866); test: ConA small-molecule binders, primary screen, artefact control for SMM control protein annotation, biochemical, small-molecule microarray, Alexa647 label, 635 nm (AID 1127); conditions: ConA-A647 binding fluorescence, higher = more signal;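 also: z combines 667 nm emission intensity with signal-to-noise across three replicate slides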
Sequence of Concanavalin-A (Canavalia ensiformis) (P02866 whole entry, looked up): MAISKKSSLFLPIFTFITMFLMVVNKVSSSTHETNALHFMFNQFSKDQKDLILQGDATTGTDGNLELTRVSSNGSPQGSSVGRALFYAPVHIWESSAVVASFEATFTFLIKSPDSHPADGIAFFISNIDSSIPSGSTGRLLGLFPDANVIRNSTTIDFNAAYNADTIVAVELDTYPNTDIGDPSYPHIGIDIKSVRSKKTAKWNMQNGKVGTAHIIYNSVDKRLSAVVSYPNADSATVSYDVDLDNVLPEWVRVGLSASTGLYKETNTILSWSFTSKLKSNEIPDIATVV

[11] = anti-His antibody binders, primary screen, artefact control for SMM control protein annotation, biochemical, small-molecule microarray, 635 nm fluorescence (AID 1128); conditions: anti-His Alexa647 antibody binding, higher = more signal;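 also: score merges feature fluorescence with signal-to-noise for each printed compound spot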
[12] = tested on: Human papillomavirus type 1a E7 protein (residues 1-88); test: HPV1a E7 small-molecule binders, primary screen, biochemical, small-molecule microarray, residues 1-88, 635 nm (AID 1129); conditions: small-molecule microarray binding, fluorescence 635 nm; higher = more signal
[13] = target: Focal adhesion kinase 1 (Homo sapiens) (UniProt Q05397); test: small-molecule microarray binders of FAK, primary screen, biochemical, 635/667 nm fluorescence, BSA, DTT (AID 1130); conditions: PTK2 binding, 635 nm fluorescence, higher = more signal;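 also: composite of spot emission at 667 nm and signal to noise over triplicate slides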
Sequence of Focal adhesion kinase 1 (Homo sapiens) (Q05397 whole entry, looked up): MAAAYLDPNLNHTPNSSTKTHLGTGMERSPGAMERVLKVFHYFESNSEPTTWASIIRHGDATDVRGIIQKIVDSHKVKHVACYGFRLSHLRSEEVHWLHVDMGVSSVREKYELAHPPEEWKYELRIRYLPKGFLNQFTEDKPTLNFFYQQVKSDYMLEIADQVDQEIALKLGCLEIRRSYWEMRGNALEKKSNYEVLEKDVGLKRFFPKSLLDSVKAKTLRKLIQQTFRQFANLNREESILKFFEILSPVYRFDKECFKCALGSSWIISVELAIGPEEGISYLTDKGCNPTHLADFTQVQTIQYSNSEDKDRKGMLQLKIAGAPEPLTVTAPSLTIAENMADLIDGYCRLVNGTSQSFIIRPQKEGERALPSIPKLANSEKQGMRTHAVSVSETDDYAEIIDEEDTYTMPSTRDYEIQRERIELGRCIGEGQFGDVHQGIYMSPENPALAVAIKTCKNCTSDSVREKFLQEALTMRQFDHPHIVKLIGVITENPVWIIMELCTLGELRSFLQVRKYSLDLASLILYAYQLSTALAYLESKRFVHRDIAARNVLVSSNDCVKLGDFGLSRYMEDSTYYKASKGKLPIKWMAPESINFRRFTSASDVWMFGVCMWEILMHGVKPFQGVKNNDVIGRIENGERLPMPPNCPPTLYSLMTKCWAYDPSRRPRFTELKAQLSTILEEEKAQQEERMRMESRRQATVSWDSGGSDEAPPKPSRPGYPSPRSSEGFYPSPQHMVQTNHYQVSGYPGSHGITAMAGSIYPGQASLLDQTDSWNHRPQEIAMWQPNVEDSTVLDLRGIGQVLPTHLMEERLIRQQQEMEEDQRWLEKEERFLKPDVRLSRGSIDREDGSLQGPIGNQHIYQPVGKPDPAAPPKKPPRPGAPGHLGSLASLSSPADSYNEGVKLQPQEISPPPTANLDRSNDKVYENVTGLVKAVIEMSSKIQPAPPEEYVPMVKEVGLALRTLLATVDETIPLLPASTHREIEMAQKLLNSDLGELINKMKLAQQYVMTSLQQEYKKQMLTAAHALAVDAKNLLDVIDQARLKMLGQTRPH

[14] = tested on: Fibrinogen (Alexa647-labelled); test: fibrinogen binders on compound microarrays, profiling panel, artefact control for SMM control-protein annotation, biochemical, small-molecule microarray, 635/667 nm fluorescence (AID 1131); conditions: fibrinogen-A647 binding fluorescence, higher = more signal;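 also: z-score merges 667 nm fluorescence with per-spot signal-to-noise over triplicate slides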
[15] = target: Follistatin (Homo sapiens) (UniProt P19883); test: follistatin binders on small-molecule microarrays, primary screen, biochemical, small-molecule microarray, 635/667 nm fluorescence (AID 1132); conditions: FST binding, 635 nm fluorescence, higher = more signal
Sequence of Follistatin (Homo sapiens) (P19883 whole entry, looked up): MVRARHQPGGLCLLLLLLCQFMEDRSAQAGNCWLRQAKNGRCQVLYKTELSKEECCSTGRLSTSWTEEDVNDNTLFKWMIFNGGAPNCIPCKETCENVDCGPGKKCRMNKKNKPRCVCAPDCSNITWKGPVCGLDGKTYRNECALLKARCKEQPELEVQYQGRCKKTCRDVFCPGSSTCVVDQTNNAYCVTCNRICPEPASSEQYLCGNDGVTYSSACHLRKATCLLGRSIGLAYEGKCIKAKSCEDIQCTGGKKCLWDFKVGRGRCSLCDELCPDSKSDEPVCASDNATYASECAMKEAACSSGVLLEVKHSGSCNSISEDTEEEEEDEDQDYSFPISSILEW

[16] = target: Fibroblast growth factor 2 (Homo sapiens) (UniProt P09038); test: FGF2 binders on small-molecule microarrays, primary screen, biochemical, small-molecule microarray, 635/667 nm fluorescence (AID 1133); conditions: small-molecule microarray binding, FGF2, fluorescence 635/667; higher = more signal
Sequence of Fibroblast growth factor 2 (Homo sapiens) (P09038 whole entry, looked up): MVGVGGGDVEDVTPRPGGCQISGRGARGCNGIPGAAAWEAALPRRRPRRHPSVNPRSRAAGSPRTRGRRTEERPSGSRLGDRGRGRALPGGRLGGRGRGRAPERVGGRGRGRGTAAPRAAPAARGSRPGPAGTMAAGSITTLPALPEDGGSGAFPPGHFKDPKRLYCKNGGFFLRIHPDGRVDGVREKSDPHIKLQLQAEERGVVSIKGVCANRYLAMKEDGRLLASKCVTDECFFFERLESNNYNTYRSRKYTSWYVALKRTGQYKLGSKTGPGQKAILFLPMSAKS

[17] = mitochondrial membrane potential change in A549 cells, profiling panel, cell-based, JC-1 fluorescence, basal, 24 h, 100 nL (AID 1138); conditions: higher = more signal;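 also: A549 lung adenocarcinoma cells under basal conditions with no added stimulus; test concentration not given here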
[18] = tested on: Lefty1; test: Lefty1 binders on small-molecule microarrays, primary screen, biochemical, small-molecule microarray, 635/667 nm fluorescence (AID 1139); conditions: small-molecule microarray binding, fluorescence 635/667; higher = more signal
[19] = tested on: wheat germ agglutinin (Triticum aestivum), Alexa647-labelled; test: wheat germ agglutinin binders on compound microarrays, profiling panel, artefact control for SMM control-protein annotation, biochemical, small-molecule microarray, 635/667 nm fluorescence (AID 1140); conditions: WGA-A647 binding, 635 nm fluorescence, higher = more signal;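 also: score merges 667 nm feature emission with signal to noise over triplicate slides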
[20] = target: Luciferin 4-monooxygenase (Photinus pyralis) (UniProt P08659); test: firefly luciferase enzyme inhibitors, primary screen, biochemical, luminescence, purified enzyme, 2006 set (AID 1141); conditions: SteadyGlo luminescence, 30 min, higher = more signal, called active from +8 up or from −8 down;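 also: cell-free assay with purified firefly luciferase at 100 ng per well in PBS; test concentration not given here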
Sequence of Luciferin 4-monooxygenase (Photinus pyralis) (P08659 whole entry, looked up): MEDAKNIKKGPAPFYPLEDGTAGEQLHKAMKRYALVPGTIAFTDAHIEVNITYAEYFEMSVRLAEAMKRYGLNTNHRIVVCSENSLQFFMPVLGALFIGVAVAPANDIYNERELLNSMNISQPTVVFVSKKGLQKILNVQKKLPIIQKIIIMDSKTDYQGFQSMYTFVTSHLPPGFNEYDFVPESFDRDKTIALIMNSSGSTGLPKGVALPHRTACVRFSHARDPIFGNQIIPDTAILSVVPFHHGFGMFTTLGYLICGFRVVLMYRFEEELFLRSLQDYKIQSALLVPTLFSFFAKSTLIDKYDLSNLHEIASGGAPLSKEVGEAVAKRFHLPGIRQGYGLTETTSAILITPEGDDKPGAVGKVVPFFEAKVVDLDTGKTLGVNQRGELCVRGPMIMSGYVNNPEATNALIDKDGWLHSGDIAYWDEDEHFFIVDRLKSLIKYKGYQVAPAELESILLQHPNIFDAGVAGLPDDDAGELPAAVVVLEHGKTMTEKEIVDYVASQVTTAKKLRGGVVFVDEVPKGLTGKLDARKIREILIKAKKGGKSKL

Sequence of Albumin (Bos taurus) (P02769 whole entry, looked up): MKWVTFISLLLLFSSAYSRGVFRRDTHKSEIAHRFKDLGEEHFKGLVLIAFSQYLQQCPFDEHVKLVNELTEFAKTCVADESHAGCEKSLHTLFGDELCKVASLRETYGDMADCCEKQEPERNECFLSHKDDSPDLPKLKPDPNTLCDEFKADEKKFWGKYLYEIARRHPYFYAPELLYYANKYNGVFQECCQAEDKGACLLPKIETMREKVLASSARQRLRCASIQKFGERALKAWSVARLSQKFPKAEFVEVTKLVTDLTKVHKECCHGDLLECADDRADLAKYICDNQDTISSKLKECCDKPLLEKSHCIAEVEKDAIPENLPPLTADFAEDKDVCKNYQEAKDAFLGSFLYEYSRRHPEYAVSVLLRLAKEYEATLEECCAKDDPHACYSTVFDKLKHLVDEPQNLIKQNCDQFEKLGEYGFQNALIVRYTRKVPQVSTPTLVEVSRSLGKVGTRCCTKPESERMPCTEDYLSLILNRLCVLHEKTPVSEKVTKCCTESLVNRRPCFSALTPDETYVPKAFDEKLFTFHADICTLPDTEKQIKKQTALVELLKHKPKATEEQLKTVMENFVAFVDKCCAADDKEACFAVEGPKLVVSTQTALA

Row | SMILES | composite z-score [1] | composite Z-score [2] | composite z-score [3] | composite z-score [4] | composite z-score [5] | composite z-score [6] | composite z-score [7] | composite z-score [8] | composite z-score [9] | composite z-score [10] | composite z-score [11] | composite z-score [12] | composite z-score [13] | composite z-score [14] | composite z-score [15] | composite z-score [16] | z-score [17] | composite z-score [18] | composite z-score [19] | z-score [20]
1 | CCCC[C@@H](O)C1=C(COC)C[C@H]2C(=O)N(Cc3ccccc3)C(=O)[C@H]2[C@H]1CO | 0.232 | -0.306 (inactive) | -0.214 | -0.0668 | 0.0793 | 0.368 | 0.263 | 0.651 | 0.293 | 0.455 | 0.708 | 0.33 | -0.285 | 0.98 | 0.855 | 1.33 | 0.699 | 0.697 | 1.13 | -0.903 (inactive)
2 | CCCCCC1=C2CNC(C)(C(=O)OC)C=C2C(C)C1=O (stereo not given) | 0.673 | 0.239 (inactive) | -0.0716 | 0.0414 | 0.839 | 1.18 | 0.947 | -0.868 | -0.409 | -1.51 | 1.46 | -0.575 | -0.108 | -0.833 | -0.642 | -0.328 | 1.01 | -0.427 | 0.234 | 2.31 (inactive)
3 | C=CC[C@]1(C(=O)N2CCOCC2)COC(c2ccc(OCCCO)cc2)=N1 | 1.08 | -0.275 (inactive) | 0.298 | -0.13 | 0.777 | 3.27 | 1.6 | 1.28 | 0.191 | 1.16 | 2.4 | 1.3 | 0.555 | 0.837 | 1.33 | 0.386 | -0.772 | 0.768 | 0.959 | 0.566 (inactive)
4 | C=C[C@H]1C(C(=O)OCC)=CC[C@@H](c2ccccc2)N1S(=O)(=O)c1ccc(C)cc1 | 0.644 | -0.176 (inactive) | 0.382 | -0.0345 | 0.627 | 1.67 | 0.516 | 1.1 | 0.218 | 0.789 | 1.53 | 1.22 | 0.736 | 0.964 | 1.2 | 0.0703 | 3.33 | 0.325 | 0.677 | 0.26 (inactive)
5 | CCCN1C(=O)[C@]2(Cc3ccccc31)N=C(c1ccc(OCCCO)cc1)O[C@@H]2c1ccccc1 | -0.0671 | 0.0068 (inactive) | 0.247 | -0.125 | 0.625 | 2.19 | 0.402 | 1.24 | -0.184 | 0.884 | 1.18 | 1.22 | 0.867 | 0.971 | 1.3 | 0.716 | -0.23 | 0.56 | 1.11 | -0.133 (inactive)
6 | CCCCC(CC)C(O)C1C=CC2C(=O)N(c3ccccc3)C(=O)C2N1Nc1ccc(C#N)cc1 (stereo not given) | 1.02 | 0.369 (inactive) | 0.64 | 0.353 | 0.595 | 2.21 | 0.664 | 1.13 | 0.0027 | 1.2 | 1.34 | 1.21 | 0.702 | 0.922 | 1.07 | 0.208 | -0.213 | 0.131 | 1.12 | -1.92 (inactive)
7 | COCCCNC(=O)[C@@H]1c2ccccc2C(=O)N(C(C)C)[C@H]1c1ccc(CO)cc1 | 0.0913 | 0.0178 (inactive) | 0.0577 | -0.125 | 0.25 | -0.756 | -0.366 | 0.0457 | -0.0306 | 0.856 | -0.255 | -0.264 | 0.37 | -0.335 | 0.681 | 0.105 | 0.448 | -0.109 | -0.199 | -0.604 (inactive)
8 | C=C(COC)/C(=C/C[C@H](OC(=O)c1ccncc1)c1ccc(CO)o1)c1cnc2ccccc2c1 | -0.0377 | 0.99 (inactive) | 0.0282 | -0.123 | 0.915 | 1.04 | 1.12 | 1.27 | 0.766 | 1.08 | 0.283 | 1.15 | 0.382 | 0.271 | 1.25 | 0.222 | 0.818 | 1.57 | 0.734 | -1.72 (inactive)
9 | C=C(/C(=C/C[C@H](OC(C)=O)c1ccc(CO)o1)c1cnc2ccccc2c1)C(C)C | 0.899 | 0.456 (inactive) | 0.245 | -0.148 | 0.945 | 0.948 | 0.269 | 1.29 | 1.06 | 1.14 | 1.07 | 1.16 | 0.38 | 0.988 | 1.39 | 1.41 | -0.874 | 1.55 | 1.33 | -1.41 (inactive)
10 | COCCOC(=O)N1C(=O)[C@@]2(c3ccccc31)[C@H](c1ccc(O)cc1)N1[C@H](c3ccccc3)[C@H](c3ccccc3)OC(=O)[C@H]1[C@@H]2C(=O)N1CCN(c2ncccn2)CC1 | 0.397 | 0.0692 (inactive) | -0.0014 | 0.0456 | 0.202 | 1.83 | 1.03 | 1.2 | 0.375 | 0.928 | 0.682 | 1.14 | 0.666 | 0.244 | 1.04 | 1.43 | -0.727 | 0.806 | 0.026 | 0.504 (inactive)
11 | C=CC[C@@]1(C(=O)NCCCOC)N=C(c2ccc(OCCCO)cc2)O[C@@H]1c1ccccc1 | 0.8 | 0.604 (inactive) | 0.169 | 0.0977 | 0.597 | 3.2 | 0.601 | 0.316 | -0.919 | 0.174 | 2.85 | 1.19 | 0.166 | -0.273 | 1.3 | 0.594 | 0.565 | -0.476 | 0.471 | -0.589 (inactive)
